High-throughput results from PubChem.
An excerpt weighted towards active compounds, which were near 19% of everything screened.
HT1080-NT tox: kills 2HG-producing HT-1080-NT fibrosarcoma cells | Potency, µM (titrated, usually from 46.1 µM), without a hit: at the top dose activity, negative = less viability, usual class: cytotoxic | HT-1080-NT fibrosarcoma viability, CellTiter-Glo ATP luminescence, 48 h | hit rate 1.6% among 360,000 | AID 686970;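 further: NT is the 2HG producing partner of a matched IDH1 knockdown line; potency means the concentration at half of the fitted maximal effect; 0% = DMSO-treated cells and -100% = media-only wells without cells; nearly all actives have a fitted effect of over 55% in size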
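Read-out is CellTiter-Glo luminescence after 10 minutes at room temperature, following 48 hours' compound treatment of HT-1080-NT cells (750 cells/well, RPMI, 5% FBS, 37 degrees C).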
uPA generation: blocks generation of uPA at the cell surface; cell surface uPA generation assay, qHTS; hit rate 0.31% among 330,000; Potency, µM (titrated, usually from 38.3 µM), for the others: top-dose activity change, negative = inhibition, actives largely listed as inhibitors; active means well fitted inhibition curve with a large enough effect; inconclusive means small, poorly fitted or top-dose-only effect; inactive means no such curve, though single readings can be large or run the other way; tested in mouse RAW 264.7 cells; further: potency means the concentration at half of the fitted maximal effect; nearly all actives have a fitted effect of over 55% in size
TDP1 cell CPT: DT40-hTDP1 cell growth loss with CPT; chicken DT40 Tdp1-/-;hTDP1 cells + 20 nM CPT, ATP luminescence, 48 h; Potency, µM (doses to about 46.2 µM), inactives show top-dose activity change, negative = growth inhibition, usual class: inhibitors; hit rate 12% among 420,000; AID 686979; further: potency means the concentration at half of the fitted maximal effect; nearly all actives have a fitted effect of over 55% in size
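Cell growth measured by CellTiter-Glo luminescence after a minimum 48 h, 37 C compound exposure with 20 nM CPT in Tdp1-knockout DT40 cells stably expressing hTDP1, seeded 400/well; qHTS titration format.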
IL1B secr inh: inhibitors of inflammasome signaling (IL-1 beta secretion). hit rate 4.7% among 360,000. THP-1 LPS/ATP IL-1B secretion, AlphaLISA, 16 h; stronger effect = lower value. activity change, % at 57.5 µM; in the data active means activity change below about -50%; inconclusive means mostly about -30% to -49%
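Secreted IL-1B measured by AlphaLISA bead assay after 16 h compound exposure of THP-1 cells; compounds (final up to 57.5 uM) added 1 h before LPS (250 ng/mL) and ATP (1.25 mM) stimulation; lower signal means less secretion.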
HT1080 IDH1KD tx: kills HT-1080 cells with IDH1 knockdown; HT-1080 IDH1 knockdown viability, ATP luminescence, 48 h; Potency, µM (top dose mostly 46.1 µM), for the others: at the top dose activity, negative = toxicity, most hits filed as cytotoxic; hit rate 2% among 360,000; AID 686971;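 further: potency means the concentration at half of the fitted maximal effect; 0% = DMSO wells and -100% = cell-free medium wells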
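HT-1080-IDH1KD cells (IDH1 knocked down), 750/well in RPMI with 5% FBS, treated with compound 48 h at 37 degrees C. Viability by CellTiter-Glo luminescence, normalised to DMSO and no-cell wells; concentration-response curves classed.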
TDP1 cell noCPT: qHTS for Inhibitors of human tyrosyl-DNA phosphodiesterase 1 (TDP1): qHTS in cells in absence of CPT. AID 686978, 2013. hit rate 15% among 420,000. DT40 Tdp1-/- hTDP1 cells, no CPT, ATP luminescence, 48 h. Potency, µM (highest dose often 46.2 µM), for the others: top-dose activity change, negative = growth inhibition, usual class: inhibitors; further: potency means the concentration at half of the fitted maximal effect; nearly all actives have a fitted effect of over 55% in size
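Growth kinetics read by CellTiter-Glo luminescence after ≥48 hr at 37 °C. Cells: DT40 Tdp1-/- stably carrying human TDP1, 400 per well, compound exposure in the absence of CPT (DMSO vehicle).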
* hit, by the source's call; i = inactive; ? = inconclusive; nt = not tested or not shown. Unless noted, the call rests on the fitted dose curve; in most records, active means well fitted curve in the direction sought with a large enough effect; inconclusive means small, poorly fitted or top-dose-only effect, or another doubt; inactive means no such curve, though single readings can be large; an effect the other way counts as inactive or inconclusive. Unless noted, on the % scale 0 is the no-effect control and ±100 the full control effect.

SMILES	HT1080-NT tox	uPA generation	TDP1 cell CPT	IL1B secr inh	HT1080 IDH1KD tx	TDP1 cell noCPT
CC1CN(CC(=O)Nc2ccccc2Sc2ccccc2)CC(C)O1 (configuration not stated)	-1%	0%	23µM*	0	-7%	23µM*
Cc1cccc(CCN(C(=O)c2snc(C(N)=O)c2N)C(C(=O)NCC2CCCO2)c2ccc(F)cc2)c1 (configuration not stated)	-1%	-5%	?	-52*	-29%	?
CCCCn1c(N)c(N(CCOC)C(=O)CSc2nnc(C)n2-c2ccc(OC)cc2)c(=O)[nH]c1=O	9%	1%	-12%	8	0%	-1%
CN1CCC(C2(O)c3ccccc3CCc3ccccc32)CC1	2%	-7%	18µM*	-3	3%	?
CCc1ccc(-c2csc(-c3cc4cc(Br)ccc4oc3=O)n2)cc1	nt	nt	-15%	nt	nt	-23%
CCC(c1nnnn1-c1c(C)cccc1C)N1CCN(CCN2CCOCC2)CC1 (configuration not stated)	10%	nt	-8%	12	1%	-16%
COc1cc2nc(=S)n3[nH]c(COc4ccccc4C)nc3c2cc1OC	6%	13%	1.2µM*	7	-5%	5.8µM*
CC(=O)Nc1ccc(C2Nc3c(C)cc(C)cc3-c3cc(C)nn32)cc1 (configuration not stated)	nt	nt	18µM*	nt	nt	?
CCOC(=O)CCCCC(=O)c1[nH]c(=O)[nH]c1CSCCO	4%	3%	7%	-84*	?	3%
COCCCNC1=C(Cl)C(=O)c2ccccc2C1=O	?	-13%	?	-7	-8%	?
CCOc1cc(/C=C2\C(=O)ON=C2C)ccc1OCc1ccccc1	?	4%	?	-117*	?	15µM*
O=C(Nc1ccccc1)C1=C[C@@H](c2ccccc2)C[C@@H](OCc2ccc(CO)cc2)O1	-4%	-8%	?	14	-11%	-20%
C#CCN(C)Cc1ccccc1	-21%	16%	-4%	-18	-5%	3%
CN(C)c1ccc(/C=C(\C#N)C(=O)c2ccccc2)cc1	5%	10%	-26%	-10	-1%	-17%
CCOC(=O)c1cnc2c(ccc3ccccc32)c1Nc1ccc(Cl)cc1	nt	nt	-16%	nt	nt	-24%
COc1ccc(-n2c3c(cc(-c4nc(-c5ccc(Cl)cc5)cs4)c2=O)C(=O)CC(C)(C)C3)cc1	nt	nt	13%	nt	nt	-11%
O=C(/C=C/c1ccncc1)c1ccc2c(c1)OCCO2	?	-9%	?	-98*	18µM*	15µM*
Cc1ccccc1C(=O)NC1(C(F)(F)F)C(=O)Nc2c1c(=O)[nH]c(=O)n2CCc1ccccc1 (configuration not stated)	nt	nt	-3%	nt	nt	6%
COc1ccc(S(=O)(=O)NNC(=O)Nc2ccc(F)cc2)cc1	-2%	-17%	-1%	52	-2%	-20%
COc1ccc(CCNc2nc(-c3ccc(F)cc3)c(CC(=O)O)s2)cc1OC	-3%	0%	15µM*	4	1%	26µM*
Cc1ccc(Nc2c3c(nc4nncn24)CCC3)cc1	nt	nt	-8%	nt	nt	-27%
CC(C)CCN(C(=S)Nc1cccc(F)c1)C1CCN(C(C)C)CC1	-2%	5%	10%	-92*	-19%	7%
COc1ccccc1CC(=O)Nc1ccccc1O	8%	nt	1%	6	2%	-8%
Cc1scc(C(=O)N/N=C/c2ccc(OC(C)C)cc2)c1C	-9%	-8%	?	-70*	-29%	?
Cc1ccccc1Cn1nc(C)c(NC(=O)c2sc3ccccc3c2Cl)c1C	-18%	-4%	?	-26	?	21µM*
SMILES	HT1080-NT tox	uPA generation	TDP1 cell CPT	IL1B secr inh	HT1080 IDH1KD tx	TDP1 cell noCPT
CN(C(=O)c1cccc(NC(=O)Cc2ccc(NC(=O)C3CCN(C(=O)C4CCCC4)CC3)cc2)c1)C1CCCC1	4%	7%	?	-3	-11%	?
O=C(COC(=O)c1cc(=O)[nH]c2ccccc12)Nc1ccc(F)cc1	-2%	4%	-11%	9	0%	-6%
COc1ccccc1CCNC(=O)c1cnn2c(C(F)F)cc(C)nc12	-1%	0%	21µM*	-2	6%	23µM*
O=C(NNC(=O)C12CC3CC(CC(C3)C1)C2)c1ccccn1	-21%	3%	4.1µM*	-97*	?	5.2µM*
O=C1[C@@H]2[C@H](C(=O)N1CC(O)COCc1ccccc1)C1C=C[C@H]2C1 (some centres not stated)	4%	1%	-1%	46	12%	9%
CCCCNC(=O)C(NC(=O)c1ccc(-c2ccccc2)cc1)C(=O)c1ccccc1 (configuration not stated)	10%	nt	?	30	12%	?
COC(=O)C1=C(Nc2ccc(C)cc2)C=C(C)C(C(=O)OC)C1c1ccc(OC)cc1 (configuration not stated)	?	-14%	16µM*	-5	?	26µM*
CCOc1ccc(CCNC(=O)COC(=O)c2cccc(S(=O)(=O)N3CCOCC3)c2)cc1OCC	3%	-6%	-3%	4	4%	-21%
CC(C)(C)C(=O)N1CCN(S(=O)(=O)c2ccc3c(c2)OCCCO3)CC1	-19%	1%	?	5	-12%	18µM*
CCOCCCN1C(=O)CN(C2CCCCCC2)C(=O)C1c1ccc(OC)cc1 (configuration not stated)	9%	nt	7.9µM*	5	-11%	?
COC(=O)C1=C(C)NC(=O)C1(NC(=O)c1ccc(Cl)cc1)C(F)(F)F (configuration not stated)	nt	nt	-2%	nt	nt	2%
O=C(c1cnccn1)N1CCC2(CC1)CCN(C(c1ccccc1)c1ccccc1)CC2	nt	nt	-4%	nt	nt	?
CCOc1ccc(NS(=O)(=O)c2cc(Cl)ccc2OC)cc1	-5%	6%	?	28	-14%	16µM*
CCc1nnc(NC(=O)c2nc(S(C)(=O)=O)ncc2Cl)s1	nt	nt	5.8µM*	nt	nt	9.2µM*
